The list is not random: actives were taken first. Their share in the collection is about 1.1%.
SRC3 inh = inhibitors of human steroid receptor coactivator 3 (SRC3) | Q9Y6Q9 | HEK293 GAL4-SRC3 luciferase reporter, luminescence | inhibition, % at 3.6 µM | 0.17% of 360,000 active;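 active means inhibition above a per-campaign cutoff, the mean of all compounds plus 3 SD, cut at about 60% in these data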;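 further: 0% = DMSO-treated cells and 100% = gossypol-treated cells at 36 µM; higher means less SRC3-driven luciferase light from the GAL4 reporter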
Gli-Sufu block = blocks Gli-Sufu signaling in a luciferase reporter | Sufu-KO-LIGHT fibroblasts, Gli luciferase reporter luminescence | inhibition, % at 5 µM | 0.74% of 340,000 active | AID 588413;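 active means inhibition above about 55%, limit read from the data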;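 further: 0% = DMSO-treated cells and 100% = wells with medium but no cells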
SRC1 inh = inhibits human SRC1 coactivator | HEK293 GAL4-SRC1 luciferase reporter, luminescence | inhibition, % at 3.6 µM | 0.12% of 360,000 active | AID 588354;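 active means inhibition above the campaign mean plus 3 SD, with each screening campaign given its own cutoff, cut at about 60% in these data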;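 further: 0% = DMSO treated cells and 100% = gossypol at 36 µM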
Shn3 3UTR inh = inhibitors of Schnurri-3 3'UTR reporter in osteoblasts; inhibition, % at 12.5 µM; 0.52% of 360,000 active; Clone20 osteoblast Shn3 3'UTR firefly luciferase, 24 h;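 active means mean inhibition of at least 75% with every replicate also reaching 75%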;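 further: 0% = median of neutral control wells and 100% = pilot-screen positive control compound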
LRH-1 inv ag = suppresses constitutive activity of human LRH-1; HEK293T StAR-luciferase reporter, LRH-1 transfected, 24 h; AID 602396; inhibition, % at 3.6 µM; 0.13% of 360,000 active;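 active means inhibition above the mean inhibition of all tested compounds plus 3 SD, cut at about 73% in these data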;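 further: 0% = DMSO wells and 100% = reporter-only cells lacking LRH-1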
SRC2 inh = human SRC2 (NCOA2) inhibition | AID 651957 | 0.17% of 370,000 active | inhibition, % at 9 µM | HEK293 GAL4-SRC2 luciferase reporter, luminescence | Q15596;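 active means inhibition above the mean inhibition of all tested compounds plus 3 SD, set per campaign, cut at about 52% in these data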;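 further: 0% = DMSO treated cells and 100% = cells given Gossypol at 36 µM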
Gli antag conf = Gli-SUFU antagonism confirmation, single concentration; shares compounds with Gli-Sufu block; Sufu-KO-LIGHT cells, Gli luciferase reporter, luminescence; inhibition, % at 5 µM; 40% of 2,500 active; AID 602428;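 active means mean inhibition at 5 µM reaching about 45%, limit read from the data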;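 further: plate controls were DMSO-treated cells for no effect and wells lacking cells for full effect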
SufuKO cytotox = cytotoxicity counter-screen for Gli-SUFU antagonists; shares compounds with Gli-Sufu block; Sufu-KO-LIGHT cells cytotoxicity, ATP luminescence; cytotoxicity, % at 5 µM; 32% of 2,500 active;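 active means mean cytotoxicity at 5 µM above about 25%, limit read from the data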;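 further: cells exposed to compound overnight for roughly 16 to 18 hours; plate controls were DMSO wells with cells for no effect and medium without cells for full effect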
Wnt3a cs = Wnt3a reporter inhibition counter-screen | shares compounds with Gli-Sufu block | Wnt-LIGHT cells, Wnt3a-driven luciferase reporter, luminescence | inhibition, % at 6.25 µM | 20% of 2,500 active;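 active means mean inhibition above about 25%, limit read from the data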
Starred values were filed as active, the others as inactive; · = no result shown.

SMILES	SRC3 inh	Gli-Sufu block	SRC1 inh	Shn3 3UTR inh	LRH-1 inv ag	SRC2 inh	Gli antag conf	SufuKO cytotox	Wnt3a cs
COC(=O)C[C@H]1CC[C@H]2[C@H](COc3ccc(NC(=O)C4CCOCC4)cc3C(=O)N2C)O1	·	·	·	·	·	21	·	·	·
CC1CCN(Cc2ccc(-c3nnn(CC(=O)Nc4ccccc4Cl)n3)cc2)CC1	-7	58*	-7	87*	-20	4	73*	33*	6
CCNc1nc(OC)nc(N(OC)S(=O)(=O)c2ccc(C)cc2)n1	-5	53	-16	-8	-5	-42	24	5	-22
COc1ccc(OC)c(NC(=O)CCN2CCN(c3ccccc3F)CC2)c1	-1	10	-10	13	-13	2	·	·	·
O=C(OCCOc1cccc(Cl)c1)c1cc(S(=O)(=O)N2CCCCC2)ccc1N1CCOCC1	19	64*	-27	68	-13	13	66*	36*	19
COc1ccc(-n2c(COc3ccc(Cl)cc3)nnc2SCC(=O)Nc2ccc3c(c2)OCO3)cc1	·	·	·	·	·	0	·	·	·
CCCN1CCC(=O)N([C@H](CSc2ccc(OC)cc2)Cc2ccccc2)CC1	-10	52	-12	56	0	-26	48*	18	10
N=c1c2c(-c3ccccc3)c(-c3ccccc3)n(Cc3ccccc3)c2ncn1C1CCOCC1	·	·	·	·	·	-70	·	·	·
COc1ccc(-c2noc(CCCCC(=O)N3CCN(c4cc(C)ccc4C)CC3)n2)cc1	21	68*	25	92*	40	37	73*	28*	30*
Cc1cc(C(=O)CSc2nnc(-c3ccccc3)n2-c2ccccc2)c(C)n1-c1ncn[nH]1	-1	8	6	0	6	7	·	·	·
CC(C)(C)c1ccc(S(=O)(=O)N2CCCC2C(=O)N2CCN(c3ccccc3)CC2)cc1 (stereo unspecified)	·	·	·	·	·	-2	·	·	·
N#Cc1ccc(-c2cccs2)nc1SCc1cccnc1	-8	60*	-28	·	23	-17	34	55*	-39
CN[C@H]1C[C@H]2c3cc(-c4ccc5c(c4)OCO5)ccc3CCN2C[C@H]1[C@H](C)O	·	·	·	·	·	-4	·	·	·
COC(=O)[C@]12C[C@H](CC(=O)N3CCN(C(=O)C4CC4)CC3)C(=O)N(CCC3=CCCCC3)C1=C[C@H](C1CCCC1)O[C@@H]2C	·	·	·	·	·	-12	·	·	·
O=C(COc1ccc(Cl)cc1Cl)NC(=S)N1CCCc2ccccc21	5	53	-1	1	-20	-21	14	22	17
Cc1ccc2cc(CN(CC3CCCO3)C(=S)Nc3ccccc3)c(=O)[nH]c2c1C (stereo unspecified)	-40	65*	-58	39	36	8	81*	33*	22
C/C(CC(=O)Nc1ccccn1)=N\NC(=O)C(=O)Nc1ccccc1C	9	56*	-6	8	-26	15	20	-1	3
CCCCCn1nnnc1C1(C)CN(S(C)(=O)=O)CC(=O)N1Cc1ccco1 (stereo unspecified)	·	·	·	·	·	-10	·	·	·
CCC(=O)OCCNc1cc(Sc2nccn2C)c2nonc2c1[N+](=O)[O-]	-1	-2	7	89*	-16	-33	·	·	·
CCOc1cc(C(=O)OCc2cccc(OC)c2OC)ccc1OCC(=O)N1CCOCC1	-1	71*	-10	-17	-5	-12	26	10	-3
CN1/C(=C\C(=O)COC(=O)Cn2nnc(-c3ccccc3)n2)C(C)(C)c2ccccc21	15	71*	9	76	3	30	68*	43*	34*
CCN1CCN(c2oc(-c3ccccc3C)nc2S(=O)(=O)c2ccccc2)CC1	7	52	3	36	-25	-11	22	2	-24
O=C(CCCc1ccccc1)NCCc1ccccc1	-28	-24	-45	-31	-10	-37	·	·	·
CCCc1cc(=O)oc2cc(C)cc(OCC(=O)O)c12	-13	100*	-5	14	26	30	5	-5	-9
CC(=O)N1[C@@H](CO)[C@@H](c2ccc(-c3cccc(F)c3)cc2)[C@@H]1CNCC1CCC1	·	·	·	·	·	0	·	·	·
SMILES	SRC3 inh	Gli-Sufu block	SRC1 inh	Shn3 3UTR inh	LRH-1 inv ag	SRC2 inh	Gli antag conf	SufuKO cytotox	Wnt3a cs
CC(C)(C)OC(=O)CC[C@@H](C(=O)NCCCCCCCCCCC(=O)N1CCN(C(=O)OC(C)(C)C)CC1)n1cc(CCCCCNC(=O)OC(C)(C)C)nn1	8	4	-7	31	7	-17	·	·	·
COc1ccc(CNC(=O)CCCn2ccc3cc(S(=O)(=O)N4CCCC4)ccc32)cc1	-4	59*	24	3	34	0	8	27*	-97
Cc1ccc(C2N(c3ccccc3)C(=S)N3CCCN23)cc1 (stereo unspecified)	0	99*	2	-16	-11	-6	14	9	2
CCOC(=O)[C@@]12CCCC=C1N(CCc1ccc(Cl)cc1)C(=O)[C@H]2CC(=O)NCc1cccc(C(F)(F)F)c1	·	·	·	·	·	18	·	·	·
COC(=O)[C@]12C[C@H](CC(=O)NCc3cccc4ccccc34)C(=O)N(Cc3ccco3)C1=C[C@H](C1CCCC1)O[C@@H]2C	·	·	·	·	·	13	·	·	·
Cn1c(Cc2csc(N)n2)nnc1SCC(=O)NCc1ccccc1	3	95*	-3	-16	15	-2	4	2	-17
Cc1[nH]n(-c2ccccc2)c(=S)c1C=NCCCN=Cc1c(C)[nH]n(-c2ccccc2)c1=S	-4	71*	-5	17	-10	-15	32	32*	-94
O=C(OCc1cn(Cc2ccccc2)nn1)N1CCCC1	·	·	·	·	·	-9	·	·	·
O=C(c1ccco1)N1CCC(Oc2cccnc2)CC1	·	·	·	·	·	-47	·	·	·
COC(=O)[C@]12C[C@H](CC(=O)NCc3ccccc3)C(=O)N(Cc3ccco3)C1=C[C@H](COCc1ccccc1)O[C@@H]2C	·	·	·	·	·	12	·	·	·
O[C@@H]1[C@@H](O)[C@H](n2c3ccc(Cl)cc3c3ccc4c5cc(Cl)ccc5[nH]c4c32)OC[C@H]1O	·	·	·	·	·	-29	·	·	·
CCOC(=O)C1(CCOc2ccccc2)CCN(Cc2cccc(F)c2)CC1	3	60*	14	24	6	15	27	26*	-31
CC(COc1ccc(C#N)c(F)c1)CN1CCC(C(O)(c2ccccc2)c2ccccc2)CC1 (stereo unspecified)	·	·	·	·	·	-5	·	·	·
CN1CCN(c2ccccc2/C=N/NC(=O)c2cccnc2)CC1	-5	66*	5	0	4	8	26	9	4
COc1ccc(N(C(=O)c2cnccn2)C(C(=O)NC2CCCCC2)c2ccc(Cl)cc2)cc1 (stereo unspecified)	-1	-4	-9	-17	-15	-20	·	·	·
COc1ccc(/C=C/C(=O)c2cc(F)ccc2OC(=O)c2ccccc2)cc1OC	-11	50	-7	1	34	18	60*	49*	16
CC[n+]1c(/C=C/N(C)c2ccccc2)oc2ccccc21	46	85*	40	74	59	19	87*	42*	33*
CN1CCN(/N=C/c2nc(-c3ccccc3)n3ccccc23)CC1	-8	53	-19	-28	15	-20	8	-3	-3
CCOC(=O)NC[C@@]1(C(=O)OC)CC(=O)N(Cc2ccc(Cl)cc2)[C@@H]1c1ccc(OC)cc1	·	·	·	·	·	6	·	·	·

Screening results from PubChem BioAssay.
